We go through 17 compounds from PubChem BioAssay (Tox21).

Values joined by “and” are separate entries in the source; they are usually repeats but may differ in a detail not shown here. Equal entries are not always repeated. Records with an inconclusive call do not appear. A structure can be active in one record and inactive in another. Active and inactive are the calls of the source. Calls follow the shape of the dose curve; as a rule, active = well fitted curve in the direction sought with a large enough effect in the repeat runs; inconclusive = weak or mixed curves; inactive = no such curve, though single readings can be large; an effect the other way counts as inactive or inconclusive.

Test [1] in a line: A CellTox Green Cytotoxicity Assay to monitor cytotoxicity in HEK293 cells - 40 hour (AID 1224871). Also: nearly all actives have a fitted effect of over 45% in size. Also: potency is read from the fitted curve at half-maximal effect. The gist of the method:
(§1)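 Nonlytic real-time cytotoxicity: HEK293 + CellTox Green reagent plated, 5 h preincubation, pintool compound addition (23 nL in DMSO), 37 C for 40 h, fluorescence measured at successive time points.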

Test [2] is described as follows: qHTS RealTime-Glo MT Cell Viability Assay in HEK293 cells - 16 hour (AID 1224872). Also: nearly all actives have a fitted effect of over 50% in size. Also: potency is read from the fitted curve at half-maximal effect. As to activity change, negative = cytotoxicity: top concentration of the series differs between compounds. The gist of the method:
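Tox21 10K qHTS, HEK293, 600 cells/well, RealTime-Glo reagent co-dispensed with cells; 5 h preincubation, compound by pintool, 37 C, luminescence at 0–40 h.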

A short description of test [3]: qHTS RealTime-Glo MT Cell Viability Assay in HepG2 cells - 8 hour (AID 1224873). Also: nearly all actives have a fitted effect of over 55% in size. Also: potency is read from the fitted curve at half-maximal effect. The gist of the method:
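HepG2 cells (600/well) mixed with RealTime-Glo MT reagent, settled 5 h at 37 C/5% CO2 before compound addition. Nonlytic NanoLuc luminescence from viable-cell prosubstrate reduction read repeatedly during 40 h treatment at 37 C.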
(In qHTS, concentration-response curves come from the screen itself.)

Test [4] can be described thus: qHTS RealTime-Glo MT Cell Viability Assay in HEK293 cells - 40 hour (AID 1224874). Also: nearly all actives have a fitted effect of over 50% in size. Also: potency is read from the fitted curve at half-maximal effect. To be noted: RealTime-Glo luminescence; max response: stronger effect = lower value. In short, it runs like this: (§2)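 Cells were seeded together with NanoLuc luciferase and a prosubstrate that viable cells reduce to a luciferase substrate. After a 5 h incubation at 37 C/5% CO2, compounds were added and luminescence was measured repeatedly during 40 h of treatment.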

Test [5] is described as follows: A CellTox Green Cytotoxicity Assay to monitor cytotoxicity in HEK293 cells - 24 hour (AID 1224875). Also: nearly all actives have a fitted effect of over 45% in size. Also: potency is read from the fitted curve at half-maximal effect. As to activity change: series mostly up to about 77 µM. The gist of the method: as §1
A short description of test [6]: A CellTox Green Cytotoxicity Assay to monitor cytotoxicity in HepG2 cells - 16 hour (AID 1224876). Also: nearly all actives have a fitted effect of over 45% in size. Also: potency is read from the fitted curve at half-maximal effect. In short, it runs like this: (§3)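 Read-out is fluorescence of a cyanine dye excluded from live cells that stains DNA of dead HepG2 cells, with signal proportional to cytotoxicity. Plates were read at 0, 8, 16, 24, 32 and 40 h after compound addition.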
Test [7] in a line: qHTS RealTime-Glo MT Cell Viability Assay in HepG2 cells - 32 hour (AID 1224877). Also: nearly all actives have a fitted effect of over 55% in size. Also: potency is read from the fitted curve at half-maximal effect. The gist of the method: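 Cells + NanoLuc/prosubstrate dispensed (600 cells/well) → 5 h at 37 C/5% CO2 → compounds in DMSO transferred → 40 h incubation at 37 C, luminescence read at 0, 8, 16, 24, 32, 40 h.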
Test [8] is described as follows: A CellTox Green Cytotoxicity Assay to monitor cytotoxicity in HepG2 cells - 24 hour (AID 1224878). Also: nearly all actives have a fitted effect of over 45% in size. Also: potency is read from the fitted curve at half-maximal effect. The gist of the method:
as §3

Test [9] can be described thus: A CellTox Green Cytotoxicity Assay to monitor cytotoxicity in HepG2 cells - 40 hour (AID 1224879). Also: nearly all actives have a fitted effect of over 40% in size. Also: potency is read from the fitted curve at half-maximal effect. In short, it runs like this: as §3
Test [10] is described as follows: qHTS RealTime-Glo MT Cell Viability Assay in HEK293 cells - 0 hour (AID 1224880). The gist of the method: as §2
% is scaled to controls: 0 for no effect and ±100 for the full control effect.

For the compound `Cc1nc(-c2ccc(Cl)cc2)oc1COC(C)(C)C(=O)O`, the Potency entry in test [1], in test [2], in test [3], in [5], in test [6] and in [7] was “inactive” each time. Also, the Potency entry in test [8], in [9] and in [10] was “inactive” in each case. For the same compound, in [4], the max response was 0.172% (inactive).
With `Cc1nc2n(c(=O)c1CCN1CCC(c3noc4cc(F)ccc34)CC1)CCCC2`, the Potency entry in [1], in test [3], in [5], in [6], in test [7] and in [8] was “inactive” in each case. Moreover, the Potency result in test [9] and in test [10] was “inactive” each time. The Potency in test [2] and in test [4] was 3.01 µM (active) in each case.
Consider `COc1ccc(-c2coc3cc(O)ccc3c2=O)cc1`, for which the Potency entry in test [1], in [2], in test [3], in test [5], in test [6] and in [7] was “inactive” each time. In addition, the Potency result in test [8], in test [9] and in test [10] was “inactive” throughout. Also, the max response in [4] was -10.2% (inactive).
Take `CC(C)(C)CC(C)(C)c1ccc(Nc2ccc(C(C)(C)CC(C)(C)C)cc2)cc1`: the cytotoxicity increase was 0.599% [at 6.97 µM] (inactive) in [1], -0.431% [at 6.97 µM] (inactive) in test [6] and 2.12% [at 6.97 µM] (inactive) in test [9]. The activity change, negative = cytotoxicity in test [2] is -0.589% [at 6.97 µM] (inactive); in [10], -8.12% [at 6.97 µM] (inactive). In addition, the viability change, negative = cytotoxic in [3] is 4.91% [at 6.97 µM] (inactive). In test [4], the max response was 9% (inactive). The activity change in [5] was 4.29% [at 6.97 µM, stronger effect = higher value] (inactive). In addition, in [7], the activity change, negative = cytotoxic is 0.186% [at 6.97 µM] (inactive). For the same compound, the cytotoxicity in test [8] was 4.45% [at 6.97 µM] (inactive).
Consider `CC1(C)[C@@H](O)CC[C@]2(C)[C@H]3C(=O)C=C4[C@@H]5C[C@@](C)(C(=O)O)CC[C@]5(C)CC[C@@]4(C)[C@]3(C)CC[C@@H]12`, for which the Potency result in [1], in test [2], in test [3], in test [5], in test [6] and in test [7] was “inactive” throughout. Also, the Potency entry in test [10] is “inactive”. The max response in test [4] is 13.7% (inactive).
On to `Cc1c(N)cccc1C(F)(F)F`, for which the Potency entry in test [1], in test [2], in test [3], in test [5], in [6] and in test [7] was “inactive” throughout. In addition, the Potency result in [8], in test [9] and in test [10] was “inactive” in each case. The max response in test [4] was -0.691% (inactive).
As to `O=C1C(c2[nH]c3ccc(S(=O)(=O)O)cc3c2O)=Nc2ccc(S(=O)(=O)O)cc21`, the Potency entry in test [1], in [2], in test [3], in [5], in test [6] and in test [7] was “inactive” each time. Besides, the Potency entry in test [8], in [9] and in test [10] was “inactive” each time. Also, the max response in [4] was 10.2% (inactive).
On to `C=CCCC(=O)/C=C/C1C(C)=CCCC1(C)C` (configuration not stated), for which the Potency is 24.5 µM (active) in [1] and 34.7 µM (active) in [5]. Also, the Potency entry in [2], in [3], in test [6], in test [7], in [8] and in [9] was “inactive” in each case. Also, in test [10], the Potency entry was “inactive”. Further, the max response in test [4] is -12.7% (inactive).
As to `CCCCCC/C=C\CCCCCCCC(=O)O`, the Potency result in test [1], in [2], in test [3], in test [5], in test [6] and in test [7] was “inactive” each time. Besides, the Potency result in test [8], in test [9] and in test [10] was “inactive” throughout. For the same compound, the max response in test [4] is -4.29% (inactive).
Consider `CCCCCCCCCCCCCC[N+](C)(C)C`, for which the Potency is 29.9 µM (active) and 48.9 µM (active) and 26.8 µM (active) in test [1]; 21.1 µM (active) and 6.91 µM (active) in test [2]; 18.8 µM (active) and 54.9 µM (active) and inactive in test [3]; 3.35 µM (active) and 4.89 µM (active) and 2.13 µM (active) in [4]; 37.6 µM (active) and 48.9 µM (active) and 26.8 µM (active) in test [5]; 16.8 µM (active) and 43.6 µM (active) and 23.9 µM (active) in [6]. Moreover, the Potency was 9.44 µM (active) and 19.5 µM (active) and 23.9 µM (active) in [7]; 10.6 µM (active) and 19.5 µM (active) and 23.9 µM (active) in [8]; 7.5 µM (active) and 15.5 µM (active) and 19 µM (active) in test [9]. Also, the Potency result in test [10] is “inactive”.
Take `O=c1c(O)c(-c2ccc(O)cc2O)oc2cc(O)cc(O)c12`: the Potency result in test [1], in [2], in test [3], in test [5], in test [7] and in test [10] was “inactive” in each case. Further, in [4], the max response was 7.77% (inactive).
Turning to `CCCCCCCCCCCCCCCC[N+](C)(C)CC`, the Potency in test [1] was 43.8 µM (active) and 23.9 µM (active); in test [2], 21.9 µM (active) and 6.74 µM (active); in [3], 55.1 µM (active); in [4], 4.38 µM (active) and 3.38 µM (active); in test [5] it was 43.8 µM (active) and 23.9 µM (active); in [6], 49.1 µM (active) and 23.9 µM (active). In addition, the Potency in test [7] was 21.9 µM (active) and 21.3 µM (active); in test [8], 24.6 µM (active) and 21.3 µM (active); in test [9], 15.5 µM (active) and 19 µM (active). Moreover, the Potency result in [10] was “inactive”.
Take `O=C(O)c1cc(O)c2ccccc2c1O`: the Potency in test [1] is 19.5 µM (active); in test [2] it was 38.9 µM (active); in test [3], 17.4 µM (active); in test [4], 38.9 µM (active); in test [6] it was 43.6 µM (active); in test [7] it was 21.9 µM (active). The Potency was 43.6 µM (active) in test [8] and 24.5 µM (active) in [9].
Turning to `CC(=O)c1ccc(C(C)=O)cc1`, the Potency entry in [1], in test [2], in test [3], in test [5], in [6] and in test [7] was “inactive” throughout. Further, the Potency entry in test [8], in test [9] and in test [10] was “inactive” in each case. For the same compound, in [4], the max response was -3.34% (inactive).
Take `CCCCNS(=O)(=O)c1ccc(C)cc1`: the Potency result in test [1], in test [2], in test [3], in test [5], in [6] and in test [7] was “inactive” in each case. In [10], the Potency result was “inactive”. For the same compound, in test [4], the max response is -16.6% (inactive). Besides, in test [8], the Potency is 6.16 µM (active).
For the compound `CC(C)(C)NSc1nc2ccccc2s1`, the Potency result in [1], in [2], in test [3], in test [5], in test [6] and in test [7] was “inactive” in each case. For the same compound, the Potency entry in [8], in test [9] and in test [10] was “inactive” throughout. In addition, the max response in [4] was 8.62% (inactive).
As to `CCCCCCCCCCCC(=O)OCC(C)OC(=O)CCCCC(=O)O` (configuration not stated), the Potency result in [1], in test [2], in [3], in test [5], in test [6] and in test [7] was “inactive” in each case. Besides, the Potency result in test [8], in test [9] and in test [10] was “inactive” each time. Further, in test [4], the max response is 14.1% (inactive).
